# Experimental data: the supplement of paper PMC6555819
# Experiments:
# Test in all cases: PBM binding z-score (relative to random genomic background probes); higher = stronger binding; sequences stand for … in GC…GCGATTGACAGCGTAGAATGAAGG
# [1] = system: FXR:RXRa (NR concentration 270 nM, RXRa partner concentration 90 nM)
# In short: (§1)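 Custom Agilent 4×180K protein-binding microarrays carried double-stranded probes, each with a 34-nt variable region. These regions held direct-repeat seeds, single-nucleotide variants, half-site ablations and random human genomic background sequences. Ligand-free nuclear receptor dimers were incubated on the arrays for 1 h, antibodies against each partner (one per run) detected binding, and scanned fluorescence was regression-normalized. Binding z-scores take the random background probes as reference.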
# [2] = system: LXRa:RXRa (NR concentration 270 nM, RXRa partner concentration 90 nM)
# In short: as §1
# [3] = system: LXRa homodimer (NR concentration 270 nM)
# In short: as §1
# [4] = system: LXRb:RXRa (NR concentration 270 nM, RXRa partner concentration 90 nM)
# In short: as §1
# [5] = system: LXRb homodimer (NR concentration 270 nM)
# In short: as §1
# [6] = system: PPARa:RXRa (NR concentration 270 nM, RXRa partner concentration 90 nM)
# In short: as §1
# [7] = system: PPARg:RXRa (NR concentration 180 nM, RXRa partner concentration 90 nM)
# In short: as §1
# [8] = system: PPARg:RXRa 270nM:90nM, anti-RXR (NR concentration 270 nM, RXRa partner concentration 90 nM)
# In short: as §1
# [9] = system: PPARg:RXRa 30nM:10nM, anti-RXR (NR concentration 30 nM, RXRa partner concentration 10 nM)
# In short: as §1
# [10] = system: PPARg:RXRa 90nM:30nM, anti-RXR (NR concentration 90 nM, RXRa partner concentration 30 nM)
# In short: as §1
# [11] = system: PPARg:RXRa DBDmut IVT, anti-RXR (DBD mutation: RXRa K156A/R161A, NR concentration 270 nM, RXRa partner concentration 90 nM)
# In short: as §1
# [12] = system: PPARg:RXRa IVT, anti-PPARg (NR concentration 270 nM, RXRa partner concentration 90 nM)
# In short: as §1
# [13] = system: PPARg DBDmut:RXRa IVT, anti-PPARg (DBD mutation: PPARg1 K132A/R137A, NR concentration 270 nM, RXRa partner concentration 90 nM)
# In short: as §1
# [14] = system: PPARg DBDmut IVT, anti-PPARg (DBD mutation: PPARg1 K132A/R137A, NR concentration 270 nM)
# In short: as §1
# [15] = system: PPARg homodimer (NR concentration 180 nM)
# In short: as §1
# [16] = system: PXR:RXRa (NR concentration 270 nM, RXRa partner concentration 90 nM)
# In short: as §1
# [17] = system: PXR homodimer (NR concentration 270 nM)
# In short: as §1
# [18] = system: RARa:RXR (NR concentration 270 nM, RXRa partner concentration 90 nM)
# In short: as §1
# [19] = system: RARa homodimer (NR concentration 270 nM)
# In short: as §1
# [20] = system: RARb:RXRa (NR concentration 270 nM, RXRa partner concentration 90 nM)
# In short: as §1
Sequence,PBM binding z-score [1],PBM binding z-score [2],PBM binding z-score [3],PBM binding z-score [4],PBM binding z-score [5],PBM binding z-score [6],PBM binding z-score [7],PBM binding z-score [8],PBM binding z-score [9],PBM binding z-score [10],PBM binding z-score [11],PBM binding z-score [12],PBM binding z-score [13],PBM binding z-score [14],PBM binding z-score [15],PBM binding z-score [16],PBM binding z-score [17],PBM binding z-score [18],PBM binding z-score [19],PBM binding z-score [20]
CCTGCTAGGTCAATGGTCAGCCAAAGCAGCTCGC,2.77,2.02,0.0245,1.36,-0.223,3.1,5.04,5.03,2.96,5.02,4.18,3.97,-0.884,-0.321,1.16,0.76,-0.543,1.52,-0.219,3.77
TCTTGTAGATCAAGCAGGTTACGAAAGCCTGAGT,0.426,0.343,-0.343,0.659,-0.527,1.03,0.00625,1.34,2.5,1.88,1.76,1.04,-0.0946,0.435,0.37,0.615,-0.0528,0.951,-0.22,0.516
CGTTCAAGGTCAGCAGGTCAGTGAAAGCGACGTG,6.5,4.34,0.93,3.38,0.134,5.37,5.07,5.47,1.95,4.09,3.85,4.34,0.78,0.144,2.98,4.06,1.14,5.42,1.55,5.54
CCTTACGGGTCACGAGCTTATAGCACGACGAGCG,6.56,4.18,-0.258,3.49,-0.00639,5.9,6.33,6.04,2.64,4.89,3.78,4.75,2.37,2.07,3.27,3.85,-0.361,5.25,0.902,4.42
GATACAGGGTCAGCTAGAGGCCAGAGGATGGAAA,4.5,3.02,-0.423,2.39,-0.64,4.54,3.7,3.5,1.02,2.16,1.05,2.27,0.0573,-0.276,2.33,3.12,-0.127,4.59,0.2,4.17
ATATGTAGGTTATCGGGTAATTCAGTTTGCGCAT,0.917,1.31,1.01,1.33,0.955,3.5,5.49,5.19,2.91,4.5,7.14,7.39,1.87,2.29,2.19,1.23,1.15,1.11,1.97,1.02
CGTCAAAGTTCAACTAAGGTATCGTAAAGCACGC,7.21,6.22,4.37,4.24,2.23,5.15,4.83,5.57,2.02,4.5,0.0447,1.92,1.2,0.78,3.06,5.09,3.7,4.2,2.1,5.24
TCATATAGATAAACAGGTGAAAGTCCGTAAGTTA,1.22,1.04,0.611,1.09,0.473,1.69,1.41,2.83,4.51,3.77,2.87,1.36,0.902,1.03,1.33,1.07,0.573,1.37,1.53,0.536
ATCTCTAGGTAAAGATAGTTGAGTGAATGCAAAT,0.323,0.358,-0.0172,0.23,0.435,0.437,0.538,0.246,0.222,0.29,2.14,1.82,1.87,0.639,0.295,0.221,0.497,0.592,1.46,-0.0235
TCTTGTCGATCAGCAGGTTAAGAAAGCTGGCCAA,0.435,0.635,-0.135,0.381,0.00876,0.714,-0.663,1.47,2.63,1.91,1.61,0.358,-0.732,0.173,0.131,0.254,-0.436,0.75,-0.254,0.466
GCTGCTAGGTCAGGTTGGTCAGTTAACGGGTACG,1.25,0.792,0.267,0.719,0.0842,1.6,0.425,0.836,-0.54,-0.0172,2.8,2.15,-1,-0.445,0.781,0.391,0.149,0.719,-0.401,3.21
CGAACTAGGTCATTGACAGTACAGTGAATAGTAA,4.63,2.68,0.32,2.02,0.232,4.98,7.68,6.38,3.77,5.67,7.66,8.48,3.53,2.28,1.89,1.64,0.291,2.03,0.0313,3.67
CGTCCAAGGTCAGAGTGGTCAGTGAATGCCGAGT,4.91,3.23,0.338,2.49,-0.0536,3.83,1.79,2.5,0.0236,1.35,2.5,2.37,-0.175,-0.939,2.59,2.78,1.03,3.16,0.908,4.8
GCTATTAGTTGAAAGCGCAACCGAATGATTCTCG,-0.0843,-0.353,0.0981,-0.318,-0.315,-0.41,0.157,-0.0229,0.0302,-0.22,0.316,-0.176,-0.265,-0.6,0.252,-0.405,-0.357,-0.564,-0.0512,-0.343
CAAACTAGGTCGAGGTCAAAGTCGGTTTGTGCCA,5.44,5.1,3.63,4.38,1.07,5.46,7.22,6.53,3.54,5.58,6.55,6.77,0.51,0.375,1.85,5.34,2.29,4.71,0.547,4.28
CTTACTGGGCCAAAAAGGTCATTGATGCCGATAA,4.42,4.75,3.31,4.26,0.76,5.17,5.05,5.24,2.89,4.69,6.06,5.95,2.51,1.61,4.12,5.01,4.11,5.16,1.79,4.03
GCTTGTAGAACAAGGTTAAGAAAGACTAAGCTAA,-0.242,0.558,-0.426,0.502,-0.664,1.6,0.852,1.67,0.36,1.11,1.63,1.06,-0.311,-0.211,0.167,0.293,-0.338,0.612,-0.688,0.679
TCATACAGGTAAACAGGTGAAAGTCCGTAAGTTA,0.989,1.11,0.506,1.2,0.202,2.18,1.6,3.16,4.13,3.71,3.22,2.7,0.361,1.11,1.16,1.03,0.792,1.42,1.16,0.895
CCTACTGGGCCAAGGTCATTAATCAGTCAAAGCA,2.47,2.57,1.18,2.82,-0.0551,3.71,3.45,4.19,1.47,3.23,3.47,4.44,0.31,0.133,2.15,3.16,1.21,3.39,0.145,3.29
ACTCGCAGGCCAAGTTTGGGTCACTCAAACAAAG,0.277,0.222,-0.578,0.571,-0.644,1.39,-0.313,0.179,-0.845,-0.263,0.227,0.485,-0.206,-0.189,0.897,0.84,-0.477,1.47,-0.257,1.89
GCTACTTGGTCAGTAAAAGGTCACACACCGGTCG,3.65,4.51,4.98,4.37,1.61,4.59,3.39,4.65,2.3,4.1,1.59,3.24,0.501,1.24,5.33,5.09,1.32,6.09,2.99,4.23
TTACCAAGGTGAAGGGCGTTGATCCCTCTGTAGA,0.622,0.629,-0.192,0.495,-0.575,1.47,0.846,2.19,0.835,1.69,1.73,2.43,-0.0766,-0.0935,0.279,0.365,-0.351,0.762,-0.0384,1.64
TCTTGTAGATCAATAGACGTTAAGAAAGTGCGCT,0.594,0.28,-0.214,0.165,0.106,0.212,-0.0755,1.51,2.76,2.26,1.93,0.361,0.093,1.4,-0.0841,0.0599,-0.0185,0.0974,0.424,-0.173
CCTTACGCGTCACGAGGTTATAGCACGACGAGCG,0.529,0.868,0.107,0.95,0.329,1.44,1.08,0.331,-0.172,-0.00609,0.147,0.154,0.124,0.548,1.05,1.03,0.532,1.15,0.761,0.811
CTTCCAAGGTCAAAGGTCAGTGAAGAGATGACGG,8.35,7.17,4.94,6.74,2.43,7.29,11.1,9.09,8.56,10.7,4.31,5.99,1.55,2.25,5.02,7.21,2.73,8.8,3.33,5.92
ATACCAAGGTGATCGTGAGGTCGATGATACTAAC,1.46,0.961,0.482,0.993,-0.149,1.34,0.934,0.585,0.169,0.24,0.508,1.52,0.609,0.528,0.828,1.91,0.391,1.9,0.262,1.55
TCTGCTAGGTCATTTGGTCAGCTAACGAGCTGCC,4.28,3.21,1.04,2.03,1.81,3.19,1.97,3.11,1.64,2.37,3.73,3.88,3.37,1.7,1.5,1.46,-0.592,2.1,-1.02,3.62
CTCGAAAGGTAGTGCTCAGGTGAGTATACCAAAC,-0.118,-0.487,-0.334,-0.319,-0.503,-0.373,-0.362,-0.344,-0.375,-0.618,-0.0569,-0.0512,-0.21,-0.517,-0.0331,-0.295,-0.0771,0.238,0.44,-0.123
